Source: PubChem BioAssay AID1259418 (Broad Institute, 2018)
Screen size: about 3,400 compounds; about 840 (25%) were called active. Not shown: some 11% with an inconclusive outcome.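 Rule for the calls: active = fitted half-maximal concentration of signal decrease at or below twice the sample's top tested concentration; inconclusive = flat curve between -70 and -30 percent, or poor fit; inactive = flat within 30 percent, signal rise, or potency above limit.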 These entries were drawn from the full list. Results with a measured potency or affinity are listed apart.

assay: inhibitors of Toxoplasma growth in IFN-γ-primed HeLa – cell-based, ME49Luc, luciferase, 72 h, dose response (AID 1259418); conditions: T. gondii ME49Luc in IFN-y HeLa, stronger effect = lower value, -100% = high-dose IFN-γ control wells; at 19.5 µM unless noted

Row | SMILES | max activity
1 | CN(C)Cc1noc2c1CN(Cc1nccn1C)CC2 | 50.1% (inactive)
2 | COc1cc(NC(=O)CN2CCC3(CC2)N=C(c2cccc(C)c2)C(=O)N3)cc(OC)c1 | -9.06% [at 2.6 µM] (inactive)
3 | Cc1ccc(-c2nc(Cn3nnc(-c4nc(-c5ccc6c(c5)OCO6)no4)c3C)c(C)o2)cc1 | 17.5% [at 0.68 µM] (inactive)
4 | COc1cc(OC)cc(C(=O)N2CCC3(CC2)Nc2ccc(Cl)cc2-n2cccc23)c1 | -6.3% [at 5 µM] (inactive)
5 | COc1ccccc1N1CCN(c2nc(-c3ccc(Cl)cc3)nc3ccccc23)CC1 | 8.55% [at 5 µM] (inactive)
6 | Cc1noc(C)c1C1CCCN1C(=O)Cn1nc(C(F)(F)F)cc1C (centres undefined) | -9.96% [at 0.35 µM] (inactive)
7 | COc1ccc(-c2nc(N3CCN(c4ccc(OC)cc4)CC3)c3ccccc3n2)cc1 | 51.6% (inactive)
8 | COc1ccc(-c2nc(N3CCCCC3)c3ccccc3n2)cc1 | 24.4% (inactive)
9 | COc1ccc(-c2nc(N3CCC(N4CCCCC4)CC3)c3ccccc3n2)cc1 | -13.2% [at 10 µM] (inactive)
10 | COc1ccc(-c2nc(N3CCN(Cc4ccccc4)CC3)c3ccccc3n2)cc1 | 20.1% (inactive)
11 | COc1ccc(-c2nc(N3CCN(c4ccccc4)CC3)c3ccccc3n2)cc1 | 18.5% (inactive)
12 | COc1ccc(-c2nc(N3CCCCCC3)c3ccccc3n2)cc1 | 11.2% [at 0.16 µM] (inactive)
13 | COc1ccc(-c2nc(N3CCCC3)c3ccccc3n2)cc1 | -15.5% [at 2.6 µM] (inactive)
14 | Clc1ccc(-c2nc(N3CCC4(CC3)OCCO4)c3ccccc3n2)cc1 | -8.6% [at 10 µM] (inactive)
15 | CCc1ccc(C(=O)N2CCC3(CC2)Nc2cc(OC)ccc2-n2cccc23)cc1 | 8.15% [at 0.68 µM] (inactive)
16 | CC(=O)N1CCC(N(C)Cc2cc(C(C)(C)C)n[nH]2)CC1 | 35.9% (inactive)
17 | COc1ccc(-c2noc(-c3nnn(Cc4nc(-c5ccccc5OC)oc4C)c3C)n2)cc1 | 15.5% [at 5 µM] (inactive)
18 | COc1cc(OC)cc(C(=O)N2CSC[C@@H]2C(=O)NCCc2csc(-c3ccccc3)n2)c1 | 23.7% (inactive)
19 | COc1ccc(S(=O)(=O)N2CCc3nc(-c4cccc(OC)c4)sc3C2)cc1 | -10.4% [at 0.16 µM] (inactive)
20 | COc1cccc(-c2nc3c(s2)CN(S(=O)(=O)c2ccccc2Cl)CC3)c1 | 5.54% [at 10 µM] (inactive)
21 | COc1ccc(-c2nc3c(s2)CN(S(=O)(=O)c2cccc(Cl)c2C)CC3)cc1 | 10.3% [at 10 µM] (inactive)
22 | COc1cccc(-c2nc3c(s2)CN(S(=O)(=O)c2cccc(C)c2)CC3)c1 | -6.22% [at 2.6 µM] (inactive)
23 | CCc1ccccc1S(=O)(=O)N1CCc2nc(-c3cccc(OC)c3)sc2C1 | -7.33% [at 0.35 µM] (inactive)
24 | COc1cccc(-c2nc3c(s2)CN(S(=O)(=O)c2cc(C)cc(C)c2)CC3)c1 | -33.8% [at 0.16 µM] (inactive)
25 | COc1ccc(-c2nc3c(s2)CN(S(=O)(=O)c2cc(OC)ccc2OC)CC3)cc1 | 28% (inactive)

Row | SMILES | max activity
26 | CCc1ccccc1S(=O)(=O)N1CCc2nc(-c3ccccc3)sc2C1 | 115% [at 10 µM] (inactive)
27 | Cc1ccc(-c2nc(CSc3nc4c(c(=O)[nH]3)CN(Cc3ccc(Cl)cc3)CC4)c(C)o2)cc1 | 23.9% (inactive)
28 | O=C(Cn1cccc1-c1nc(-c2ccc(Cl)cc2)cs1)N1CCC2(CC1)OCCO2 | -6.36% [at 10 µM] (inactive)
29 | O=C1CCc2cc(S(=O)(=O)N3CCN(c4ccc(F)cc4)CC3)cc3c2N1CCC3 | 10.7% [at 2.6 µM] (inactive)
30 | CCOC(=O)c1cccc(NC(=O)Nc2ccc(-c3nc(-c4ccc(C)cc4)co3)cc2)c1 | 67.3% (inactive)
31 | COc1ccc(-c2nc3c(s2)CN(C(=O)Nc2ccc(Br)cc2)CC3)cc1 | 26.4% [at 10 µM] (inactive)
32 | Cc1nc(-c2ccccc2)sc1C(=O)Nc1ccc(-n2c(C)nc3ccccc3c2=O)cc1 | -25.8% (inactive)
33 | CC1CCN(C(=O)c2ccc(-c3csc(C4CC4)n3)cc2)CC1 | 6.7% (inactive)
34 | CCN1C(=O)CCc2cc(NC(=O)Cc3c(F)cccc3Cl)ccc21 | 7.81% (inactive)
35 | O=C(Nc1ccc(-c2nc(-c3ccccc3)co2)cc1)c1ccc(Br)o1 | 25.6% (inactive)
36 | Cc1ccc2c(c1C)-n1cccc1C1(CCN(C(=O)c3cccs3)CC1)N2 | -15.1% [at 5 µM] (inactive)
37 | COc1ccc(-c2nc(N3CCC(C)CC3)c3ccccc3n2)cc1 | 21.8% (inactive)
38 | COc1ccc(OCC(=O)N2CCC[C@@H]2C(=O)NCCc2csc(-c3ccccc3)n2)cc1 | 10.2% [at 0.16 µM] (inactive)
39 | COc1ccc(-c2nc(NCCCN3CCN(c4ccc(F)cc4)CC3)c3ccccc3n2)cc1 | -17.2% [at 0.35 µM] (inactive)
40 | CCCN1CCN(CCCNc2nc(-c3ccc(Cl)cc3)nc3ccccc23)CC1 | -50.1% [at 1.35 µM] (inactive)
41 | COc1ccc(-c2nc(NCCCN3CCCC3)c3ccccc3n2)cc1 | 15.7% (inactive)
42 | COc1ccc(-c2nc(NCCCN3CCN(c4cc(C)ccc4C)CC3)c3ccccc3n2)cc1 | 21.7% (inactive)
43 | COc1ccc(-c2nc(NCCN3CCN(c4ccc(OC)cc4)CC3)c3ccccc3n2)cc1 | 15.4% [at 0.16 µM] (inactive)
44 | COc1ccc(N2CCN(CCNc3nc(-c4ccc(Cl)cc4)nc4ccccc34)CC2)cc1 | 22% [at 0.68 µM] (inactive)
45 | O=C(NCCc1csc(-c2ccccc2)n1)[C@H]1CCCN1C(=O)c1cccc(Cl)c1 | -10.8% [at 0.35 µM] (inactive)
46 | Cc1cccc(-c2nc(Cn3nnc(-c4nc(-c5cccc(F)c5)no4)c3C)c(C)o2)c1 | -7.79% [at 1.35 µM] (inactive)
47 | COc1ccccc1-c1nc(Cn2nnc(-c3nc(-c4ccccc4C)no3)c2C)c(C)o1 | 11.1% [at 0.16 µM] (inactive)
48 | COc1ccc(-c2nc(NCc3ccccc3Cl)c3ccccc3n2)cc1 | 7.56% [at 0.16 µM] (inactive)
49 | COc1ccccc1CNC(=O)CC1N=C2c3ccccc3N=C(SCC#N)N2C1=O (centres undefined) | 42.4% [at 10 µM] (inactive)
50 | COc1cc(OC)cc(-c2noc(-c3nnn(Cc4nc(-c5ccc(C)cc5)oc4C)c3C)n2)c1 | 10.5% [at 0.16 µM] (inactive)

Row | SMILES | max activity
51 | CC1CCCCN1C(=O)c1ccnn1-c1ccc2ccc(-c3ccccc3)cn12 (centres undefined) | 31.6% (inactive)
52 | Cc1ccc(NC(=O)N2CCN(Cc3nc(-c4ccccc4C)oc3C)CC2)cc1C | 8.71% [at 0.68 µM] (inactive)
53 | CCC(CN1CCOCC1)Nc1nc(-c2ccc(OC)cc2)nc2ccccc12 (centres undefined) | 27.4% (inactive)
54 | COc1ccc(-c2nc(NCCCN3CCC(Cc4ccccc4)CC3)c3ccccc3n2)cc1 | -19.1% [at 0.35 µM] (inactive)
55 | O=C(NCCc1c[nH]c2ccccc12)c1cc(-c2ccccn2)nc2ccccc12 | 15.3% [at 0.68 µM] (inactive)
56 | CCCc1ccc(S(=O)(=O)N2CCc3nc(-c4ccc(OCC)cc4)sc3C2)cc1 | 88.1% (inactive)
57 | Cc1ccc(CN2CC[C@H]3CO[C@@H](CNC(=O)C4CC4)[C@@H]3C2)cc1 | 18.5% (inactive)
58 | O=C1N(CC2CC2)CCC12CCCN(Cc1cncc(Cl)c1)CC2 (centres undefined) | 33.7% (inactive)
59 | COc1cccc(N(Cc2nc(-c3ccc(OC(C)C)cc3)oc2C)S(=O)(=O)c2ccccc2)c1 | 4.32% [at 10 µM] (inactive)
60 | COc1cccc(N(Cc2nc(-c3ccc(C)cc3)oc2C)S(=O)(=O)c2ccccc2)c1 | -10.4% [at 10 µM] (inactive)
61 | COc1ccc(CNC(=O)CC2N=C3c4ccccc4N=C(SCc4cc(=O)n5ccccc5n4)N3C2=O)cc1 (centres undefined) | 19.7% [at 2.6 µM] (inactive)
62 | CCOC(=O)c1c(C)[nH]c(-c2ccccc2)c1-c1ccccc1 | 20.8% [at 10 µM] (inactive)
63 | CCc1ccc(NC(=O)Nc2ccc(-c3nc(-c4ccc(C)cc4)co3)cc2)cc1 | 11.2% [at 0.16 µM] (inactive)
64 | COc1ccc(CNC2=NCCNC23CCN(S(=O)(=O)c2cccs2)CC3)cc1 | -8.27% [at 0.35 µM] (inactive)
65 | CCc1ccc(S(=O)(=O)N2CCC3(CC2)NCCN=C3NCc2cccc(OC)c2)cc1 | -9.5% [at 0.68 µM] (inactive)
66 | Cc1ccc(S(=O)(=O)N2CCC3(CC2)NCCN=C3NCc2ccc(F)cc2)c(C)c1 | -23.4% (inactive)
67 | Cc1ccc(S(=O)(=O)N2CCC3(CC2)NCCN=C3NCc2cccc(F)c2)c(C)c1 | -19.4% [at 10 µM] (inactive)
68 | CN(C)C(=O)c1ccc(-c2ccc([C@H]3[C@@H](CO)N4C(=O)CN(C(=O)CC5CC5)C[C@@H]34)cc2)cc1 | 20.3% (inactive)
69 | Cc1cnc(N2C[C@@H](c3ccccc3)[C@@]3(CCNC3=O)C2)nc1 | 22.8% (inactive)
70 | Cc1ccc(-n2ncc3c(NCC4CCCO4)ncnc32)c(C)c1 (centres undefined) | 9.91% [at 0.16 µM] (inactive)
71 | COc1ccc(CNC(=O)CCC2N=C3c4ccccc4N=C(SCc4cc(=O)n5cc(Cl)ccc5n4)N3C2=O)cc1 (centres undefined) | -8.86% [at 1.35 µM] (inactive)
72 | CSc1ccc(-c2noc(-c3nnn(Cc4nc(-c5cccc(C)c5)oc4C)c3C)n2)cc1 | -16.4% [at 0.16 µM] (inactive)
73 | Cc1ccc(OCC(=O)Nc2cncc(-c3nc4ccccc4o3)c2)cc1 | 10.2% [at 1.35 µM] (inactive)
74 | Cc1nc(CCNC(=O)[C@H]2CCCN2S(=O)(=O)c2ccc3c(c2)CCCC3)cs1 | 26.6% [at 0.35 µM] (inactive)
